We go through 95 molecules from ChEMBL document CHEMBL3988442, “University of Dundee, Small-Polar-MMV Screening Library” (2021).

Each structure is given as a SMILES string. Among all 48,000 compounds or so, about 13,000 (27%) showed an effect of 50% or more. Some of the results follow.

This test concerns Wolbachia pipientis. The experiment in a line: Anti-Wolbachia Cell-Based Screen. Details: scale not given: in the data most compounds retested in dose-response had high values. As to conditions: 5 µM. In kind it is functional.
`COc1ccc(CN(Cc2cnn(C)c2)CC(C)C)cn1`: the “Percent Effect” value was found to be -28.68%.
With `CCc1ccc(C2COCCN2C(=O)Nc2ccc(C(N)=O)c(Cl)c2)o1` (stereo not given) the figure was -0.9462%; with `CNC(=O)C1CC(=O)N(c2cccc(F)c2)C1` (stereo not given), -1.566%; with `Cc1ccccc1N1CCCN(C(=O)CCCS(N)(=O)=O)CC1`, -5.383%.
As for `COC(=O)CC1CCCCN1CC(=O)NCCc1ccc(F)cc1` (stereo not given), the figure is 106.1%; as for `CN(Cc1nnc(C2CC2)o1)CC1CCCN1c1cccnn1` (stereo not given), 15.59%; as for `Cc1cnn(-c2ccc(S(=O)(=O)N(C)CC(F)F)cc2F)c1`, 2.178%.
As for `O=C(NC[C@@H]1CCCO1)c1ccc(S(=O)(=O)N[C@@H]2CCNC2)cc1`, the figure is -1.141%; as for `CCN(CC)C(=O)c1ccc(Cl)c(NC(=O)c2cc(C(C)C)on2)c1`, 105.3%.
For `O=C(c1ccnnc1)N1CCO[C@H]2[C@H](Oc3cccnc3)CC[C@@H]21`, the “Percent Effect” value is on record as 84%.
As to `Cc1nn(C(C)(C)C)c(C)c1C(=O)NCC1(C(N)=O)CCOCC1`, the “Percent Effect” value came out at -1.881%.
As for `CCN1C[C@H]2C3(CCN(S(C)(=O)=O)CC3)CC[C@@]2(C(=O)N(C)C)C1.O=C(O)C(F)(F)F`, the figure is -24.55%; as for `O=C(C1CCCc2[nH]ncc21)N1CCCC1` (stereo not given), -1.484%; as for `CCC1(C(=O)O)CCCN(C(=O)c2ccc(O)c(Cl)c2)C1` (stereo not given), -6.141%.
As for `Cc1ccccc1CNC(=O)CN1CCCC(Cc2nccn2C)C1` (stereo not given), the figure is 107%.
In the case of `O=C(NC1CCC1)[C@@H]1CCO[C@@H]2CCN(C3CCCC3)C[C@@H]21.O=C(O)C(F)(F)F`, the “Percent Effect” value amounted to -2.811%.
Consider `CN(C)[C@@H]1CCN(c2ncccn2)[C@H]1Cc1ccncc1.O=C(O)C(F)(F)F.O=C(O)C(F)(F)F`, for which the “Percent Effect” value is -8.933%.
As for `CCOCCCNc1nc2c(s1)c(C)nn2C`, the figure is 6.024%; as for `Cc1ccc(C(=O)N2CCCC(c3nncn3C)C2)c(C)c1` (stereo not given), 142.4%.
As for `CCN(C(=O)NCCc1ccccc1Cl)C(C)CS(C)(=O)=O` (stereo not given), the figure is -2.563%.
As for `COC(=O)CS(=O)(=O)CCC(=O)N1CCCC1c1ccsc1` (stereo not given), the “Percent Effect” value is on record as 0.3686%.
As for `Cc1noc(C(C)C)c1C(=O)N1CCCN(Cc2cscn2)CC1`, the figure is 0.5158%; as for `COCc1cn(C2CCN(CCC(C)c3ccccc3)CC2)nn1` (stereo not given), 99.11%; as for `Oc1cc(-c2cccs2)nc(C2CCCN(CC3=CCCOC3)C2)n1` (stereo not given), 158.9%.
With `CNC(=O)C1CN(c2ccc(F)cc2)CCN1.Cl` (stereo not given) the figure was 158.3%; with `Cc1ccnc(N2C[C@@H]3CC[C@H](C2)N(CC2CCC2)C3=O)n1`, 15.62%.
With `CC(C)(C)S(=O)(=O)CCNC(=O)c1cnc(-c2ccccc2)nc1` the figure was -10.41%.
Take `Cc1ccc(CN2CC(C(=O)N3CCCC3)C3(CCOCC3)C2)s1.O=C(O)C(F)(F)F` (stereo not given): the “Percent Effect” value was determined as -16.58%.
As for `CNC(=O)C1CCN(C(=O)c2ccn(-c3ccc(F)cc3)n2)CC1`, the figure is -2.487%; as for `Cc1cccc(N2N=C(C(=O)NC(C)CCc3ccco3)CCC2=O)c1` (stereo not given), 5.008%.
Consider `CN(C)C1CCCN(Cc2cccc(Cn3cccn3)c2)CC1` (stereo not given), for which the “Percent Effect” value was -12.17%.
With `C/C(NC(=O)c1cccs1)=C1\C(=O)C[C@@H]2[C@H]1C2(C)C` the figure was 112.6%; with `O=C(O)C(F)(F)F.O=C(O)C(F)(F)F.c1cnc(N2CCCC3(CN(CC4CCOCC4)CCO3)C2)cn1` (stereo not given), -4.594%.
As for `CN(Cc1ccccc1)c1ccc(C(F)(F)F)cn1`, the figure is 3.007%; as for `Cc1ncc(CNCC2CCC(C(N)=O)CC2)n1-c1ccccc1` (stereo not given), -1.319%; as for `CC(C)CN1C(=O)CO[C@@H]2CN(C(=O)N(C)C)C[C@H]21`, 9.504%.
With `CS(=O)(=O)NCC(=O)NCc1cccnc1-n1cnc2ccccc21` the figure was 9.043%; with `CCN(CC)c1ncc(Cl)c(C(=O)NC2CC2)n1`, -2.852%.
Take `CCn1cncc1CN1CCc2nc3sccc3c(=O)n2CC1`: the “Percent Effect” value is 89.02%.
With `Cc1cc(CN(C)C2CCCN(c3cccnn3)C2)no1` (stereo not given) the figure was 110.4%; with `Cc1cnc(N2C[C@@H]3[C@@H](C(=O)NCC(C)C)CCS(=O)(=O)[C@@H]3C2)nc1`, -2.009%; with `O=C(O)C(F)(F)F.c1ccc(NC[C@@H]2CCC[C@@H]3CN(c4ncccn4)C[C@@H]32)nc1`, 13.12%.
With `COCC(O)CN(C)C(=O)NC1CCN(Cc2ccccn2)CC1` (stereo not given) the figure was 9.175%.
Turning to `O=S(=O)(Cc1ccccc1)NCc1ccnc(O)c1`, the “Percent Effect” value is -8.436%.
On to `Cc1cc(CN(C)Cc2csc(-c3cccs3)n2)n[nH]1`, for which the “Percent Effect” value turned out to be -0.07399%.
With `Cc1ccc2oc(=O)n(CCC(=O)N3CCN(C)C(=O)C3)c2c1` the figure was 7.292%.
Turning to `COc1ccccc1N1CCN(C(=O)CCn2ccc(C)n2)CC1(C)C`, the “Percent Effect” value is -8.619%.
With `CCn1cc(NC(=O)C2CCN(CC(=O)NC(C)(C)CC)CC2)cn1`, the “Percent Effect” value was found to be 91.29%.
As for `CC(=O)Nc1ccc(CNC2CC(=O)N(Cc3cccc(F)c3)C2)cc1` (stereo not given), the figure is -1.661%; as for `CC(=O)N1CCCC2(CCN(C(=O)c3nccnc3N)CC2)C1`, -5.274%.
With `CSc1ccc(C(=O)C2CCCN(C(=O)CCn3cncn3)C2)cc1` (stereo not given) the figure was 108%; with `Nc1ncccc1C(=O)NCc1cccc(Cl)c1`, 135.3%.
As for `O=C(NCc1ccco1)[C@@]12CCO[C@@H]1CCN(CC1CCOCC1)C2.O=C(O)C(F)(F)F`, the figure is -4.272%.
For `CCn1ccc2ccnc(CC3CN(C(=O)Cn4ccnc4C)C3)c21.O=CO`, the “Percent Effect” value came to 124.4%.
Turning to `O=C(CCNC(=O)c1cccc(OC(F)F)c1)Nc1cccnc1`, the “Percent Effect” value was 104.3%.
With `Cc1ncsc1C(=O)NCCSCCCO` the figure was -0.9457%.
With `Cc1ccccc1N1CCCN(C(=O)CCc2cccnc2)CC1` the figure was 13.31%; with `O=C1CCCN1Cc1nnc2n1CCCN(C(=O)c1ccco1)C2`, 122.9%.
As for `Cc1ccc(C)c(-n2cc(CN3CC[C@@H](O)C3)c(-c3ccccc3)n2)c1`, the figure is 7.715%; as for `O=S1(=O)COCCN1Cc1ccc(F)c(F)c1`, 115.2%.
As to `CN(C(=O)CN1CCc2nn(C)c(=O)cc2C1)c1nccs1`, the “Percent Effect” value was -17.97%.
Consider `Cc1ccc(CN2CCC3(CC2)C(=O)N(CCO)CCN3C)o1.O=C(O)C(F)(F)F.O=C(O)C(F)(F)F`, for which the “Percent Effect” value was 5.189%.
For the molecule `NC(=O)CN1CC2(CCC1=O)CCN(Cc1cc(F)ccc1Cl)CC2`, the “Percent Effect” value is on record as 6.267%.
With `CC(C)(C)c1cc(NC(=O)CN(Cc2ccco2)Cc2cccs2)on1` the figure was 15.1%.
With `Fc1ccc(-c2nc(CN3CCOC(Cn4cccn4)C3)co2)cc1` (stereo not given) the figure was 92.05%; with `O=C(c1ccnc(-n2cnnc2)c1)N1CCCC2(CCOC2)C1` (stereo not given), 13.33%.
With `Cc1[nH]c2c(C)ccc(C)c2c1CC(=O)NCc1csc(N(C)C)n1` the figure was -37.05%.
As for `Cc1cc(=O)n(C)cc1NC(=O)Cc1ccc(C(F)(F)F)cc1`, the “Percent Effect” value is on record as -20.5%.
As for `CC(C)SCc1cccc(NC(=O)NC(C)c2nc[nH]n2)c1` (stereo not given), the “Percent Effect” value is reported as -14.93%.
With `CC(=O)N1CCCN(C(=O)NCCCN(C)S(C)(=O)=O)CC1`, the “Percent Effect” value was -3.578%.
As for `O=C(O)C(F)(F)F.O=C1NC(c2ccccc2)=N[C@@]12CC[C@@H]1CN(Cc3ccccc3)C[C@@H]12`, the figure is 4.255%; as for `CC(C)c1nc(CN2CCCC2Cn2cccn2)no1` (stereo not given), 118.9%.
With `CCC(CO)NC(=O)Nc1cc(F)ccc1Br` (stereo not given) the figure was 7.156%; with `CCN(CC)C(=O)Cn1nc(C(C)C)c2cnn(C(C)(C)C)c2c1=O`, 8.022%.
As for `COCc1nc(C(=O)N2CCCC(n3ccnc3C(C)C)C2)cs1` (stereo not given), the figure is 114%; as for `COc1cccc(C2CCN2C(=O)c2cnccn2)c1` (stereo not given), -9.896%.
In the case of `CN1C[C@@H](NC(=O)C2CC2)C[C@H]1c1nc(-c2cnccn2)no1`, the “Percent Effect” value came to -3.142%.
As for `Cc1ccc(-c2cccc(N3CCC(NC4CCOCC4)CC3)c2)cc1`, the figure is 106.4%; as for `CN(C)CCO[C@@H]1CC[C@H]2[C@H]1OCCN2C(=O)CCc1ccccc1.O=C(O)C(F)(F)F`, -7.187%; as for `CCOc1ccccc1NC(=O)CN(C)Cc1ccccc1Cl`, 6.554%.
As for `CC(=O)c1cccc(S(=O)(=O)NCC(C)(O)c2cccs2)c1` (stereo not given), the figure is 1.748%; as for `COCc1nc(C(=O)N2CCN(Cc3ccsc3)CC2)cs1`, -16.22%; as for `COc1ccc2c(C)c(C(=O)NCCCc3csc(N)n3)oc2c1`, -14.38%.
As for `CCc1c(C(=O)N2CCNC(=O)C2)cnn1C(C)(C)C`, the figure is 104.8%; as for `Br.Cc1cc(C)nc(NCCC(=O)NCCn2ccnc2C)n1`, 178%; as for `C=C(C)COCCNC(=O)C1CCCN1C(C)=O` (stereo not given), 4.711%.
As to `CCS(=O)(=O)N1Cc2ncn(CC3CC3)c2C(COC)C1` (stereo not given), the “Percent Effect” value is listed as 96.93%.
Consider `CN(C)S(=O)(=O)N1C[C@@H]2CC[C@H](C1)N(Cc1cccc(C#N)c1)C2`, for which the “Percent Effect” value is recorded as -14.1%.
With `COc1ccc(CCNC(=O)Nc2cc(C)nn2C)cc1` the figure was -34.88%; with `FC(F)(F)C1CCCn2c(CNCc3ccsc3)nnc21` (stereo not given), 5.709%; with `O=C(Cn1cc(NC(=O)c2ccc(F)cc2F)cn1)NC1CCCC1`, 5.692%.
Take `O=C(CN1CCN(c2ncnc3c2CCNCC3)CC1)N1CCCCC1`: the “Percent Effect” value is on record as -2.249%.
As for `CN(Cc1nc(Cc2cccc(C(F)(F)F)c2)no1)C1CCCCC1`, the figure is 113.9%.
As for `CCC(CC)N(Cc1ccc2c(c1)OCO2)C(=O)c1ccc(=O)n(C)c1`, the figure is -1.967%; as for `COc1cccc([C@@H]2CN(C3CCCC3)C[C@H]2C(=O)O)c1`, -6.459%.
